Among the test systems are NCI-H23 lung; NCI-H226 lung; NCI-H322M lung; HOP-62 NSCLC; NCI-H460 lung; HOP-92 NSCLC; 786-0 renal; COLO 205 colon; A549/ATCC NSCLC.
What all share (experiment): NCI-60 one-dose screen, 48 h (100 = growth as untreated, 0 = no growth, -100 = all killed)
Conditions in all cases: 10 µM unless noted

Our source for the growth values is PubChem BioAssay (NCI).

Compounds without any hit were thinned out: in the full panel of roughly 83,000, 20% have a hit.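 Note: values are percent growth. 100 is the growth of untreated cells, values between 100 and 0 indicate rising inhibition; between -100 and 0 indicates cell death.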 Unmarked numbers belong to inactive results. Calls of active or inactive are those of the source. How the source made its calls: active means growth percent below 10; inactive means the rest.

For the compound `O=C(O)CCC(=O)OC[C@@H](NC(=O)C(Cl)Cl)[C@H](O)c1ccc([N+](=O)[O-])cc1`, the growth is 98.4% in the test on NCI-H23 lung; 89.3% with NCI-H226 lung; 99.5% in the test with NCI-H322M lung; 98.5% in the test with HOP-62 NSCLC; 111% in the test on NCI-H460 lung; 86.7% in the test on HOP-92 NSCLC. For the same compound, the growth in the test on 786-0 renal was 93.7%; in the test on COLO 205 colon, 99.4%.

As for `O=C(COc1ccc(/C=C2\Oc3ccc4ccccc4c3C2=O)cc1)c1ccc(Cl)cc1`, the growth with NCI-H23 lung was 98.2%; with NCI-H226 lung it was 106%; in the test with NCI-H322M lung, 102%; in the test with HOP-62 NSCLC it was 105%; with NCI-H460 lung it was 110%; in the test with HOP-92 NSCLC, 97.7%. Also, the values for the growth in the test on 786-0 renal and in the test with COLO 205 colon were 106% and 124%, respectively.

Turning to `COc1ccc(Cl)cc1Nc1nc(C(F)(F)F)ccc1C(=O)N/N=C/c1c(Cl)cccc1Cl`, the growth is 74.1% in the test with NCI-H23 lung; 59.6% in the test with NCI-H226 lung; 44.7% in the test with NCI-H322M lung; 58.5% with HOP-62 NSCLC; 41.6% in the test on NCI-H460 lung; 70.9% in the test on HOP-92 NSCLC. In addition, the results for the growth in the test with 786-0 renal and in the test on COLO 205 colon were 43.7% and 35.9%, respectively.

In the case of `Nc1ccc2c(c1)Cc1cc(Cl)c(Cl)cc1-2`, the growth in the test with NCI-H23 lung was 68.1%; in the test with NCI-H226 lung, 92.3%; in the test on NCI-H322M lung, 60.5%; in the test on HOP-62 NSCLC, 86.5%; in the test on NCI-H460 lung it was 52.6%; with A549/ATCC NSCLC it was 59.1%. Besides, the results for the growth in the test with 786-0 renal and with COLO 205 colon were 59.7% and 85.1%, respectively.

As to `CC1Cc2ccccc2N1C(=O)c1ccc(C(=O)c2ccccc2)cc1` (stereo not given), the growth in the test with NCI-H23 lung is 98.3%; in the test with NCI-H226 lung it was 78.1%; in the test with NCI-H322M lung, 91.2%; in the test on HOP-62 NSCLC, 80.5%; in the test on NCI-H460 lung, 99.3%; in the test with HOP-92 NSCLC it was 92%. The growth is 86.7% in the test on 786-0 renal and 97.1% with COLO 205 colon.

`COc1cc(/C=C/C(=O)CC(=O)/C=C/c2ccc(OC(=O)CCNC34CC5CC(CC(C5)C3)C4)c(OC)c2)ccc1OC(=O)CCNC12CC3CC(CC(C3)C1)C2`: the growth in the test on NCI-H23 lung was 28.5%; with NCI-H226 lung, 39.8%; in the test with NCI-H322M lung it was 63.4%; in the test with HOP-62 NSCLC, 66.9%; in the test on NCI-H460 lung, 10.3%; in the test with A549/ATCC NSCLC it was 63.1%. Further, the values for the growth with 786-0 renal and in the test on COLO 205 colon were 16.7% and 45.9%, respectively.

Consider `CCOC(=O)CCC(=O)O[C@H]1[C@H](O[C@@H]2[C@@H](C)[C@H](O[C@H]3C[C@@](C)(OC)[C@@H](O)[C@H](C)O3)[C@@H](C)C(=O)O[C@H](CC)[C@@](C)(O)[C@H](O)[C@@H](C)C(=O)[C@H](C)C[C@@]2(C)O)O[C@H](C)C[C@@H]1N(C)C`, for which the growth in the test on NCI-H23 lung is 99.6%; with NCI-H226 lung, 97.2%; in the test on NCI-H322M lung, 90.2%; with HOP-62 NSCLC, 94.6%; in the test with NCI-H460 lung, 119%; in the test on HOP-92 NSCLC, 102%. Besides, the growth was 98.2% with 786-0 renal and 109% in the test with COLO 205 colon.

Consider `COc1cnc2c(c1)C(=O)c1c-2n(CCCn2ccnc2)c(=O)c2cc(F)ccc12`, for which the growth was -36.7% (active) with NCI-H23 lung; -67.9% (active) in the test on NCI-H226 lung; -1.28% (active) in the test with NCI-H322M lung; -29.8% (active) in the test with HOP-62 NSCLC; -62.9% (active) in the test on NCI-H460 lung; -20.8% (active) in the test on A549/ATCC NSCLC. Besides, the growth was -62.6% (active) with 786-0 renal and -34% (active) in the test with COLO 205 colon.

Take `O=C(NC1CCS(=O)(=O)C1)c1ccc(C(=O)c2ccccc2)cc1` (stereo not given): the growth with NCI-H23 lung was 98.9%; with NCI-H226 lung, 94.5%; with NCI-H322M lung, 128%; in the test with HOP-62 NSCLC it was 101%; in the test on NCI-H460 lung it was 104%; in the test on HOP-92 NSCLC, 101%. Further, the growth in the test on 786-0 renal is 101%; in the test with COLO 205 colon, 102%.

As for `N#Cc1ncc(-c2ccc(C(F)(F)F)cc2)c(NC2CCCCCC2)n1`, the growth with NCI-H23 lung was 29.9%; in the test with NCI-H226 lung, 35.1%; in the test on NCI-H322M lung, 78.2%; in the test with HOP-62 NSCLC, 43.9%; with NCI-H460 lung, 29.8%; in the test with HOP-92 NSCLC, -22.6% (active). Moreover, the results for the growth with 786-0 renal and with COLO 205 colon were 37.9% and 7.19% (active), respectively.

Turning to `COc1cc2c(cc1OC)C(=O)/C(=C/c1cccc(OCC(=O)c3ccccc3)c1)C2`, the growth in the test with NCI-H23 lung was 90.8%; in the test on NCI-H226 lung, 86.1%; in the test on NCI-H322M lung, 75%; in the test on HOP-62 NSCLC it was 105%; in the test with NCI-H460 lung it was 90.4%; in the test with HOP-92 NSCLC it was 40.9%. The results for the growth in the test with 786-0 renal and with COLO 205 colon were 91.2% and 119%, respectively.

On to `COc1ccc(C(=O)COc2cccc(/C=C3\CSc4ccc(Cl)cc4C3=O)c2)cc1`, for which the growth in the test on NCI-H23 lung is 87.1%; in the test on NCI-H226 lung, 75.1%; with NCI-H322M lung it was 93.5%; in the test on HOP-62 NSCLC, 95.8%; with NCI-H460 lung it was 101%; in the test with HOP-92 NSCLC it was 68%. Moreover, the growth in the test with 786-0 renal is 97.3%; in the test on COLO 205 colon, 123%.

As for `COc1ccc2c(c1)sc1nc(-c3ccc(N(C)C)cc3)cn12`, the growth is 99.2% with NCI-H23 lung; 139% in the test with NCI-H226 lung; 98.2% in the test with NCI-H322M lung; 105% in the test on HOP-62 NSCLC; 85% with NCI-H460 lung; 96.6% in the test with A549/ATCC NSCLC. For the same compound, the values for the growth with 786-0 renal and with COLO 205 colon were 89.7% and 93.7%, respectively.

On to `CCSc1nc(-c2ccc(F)cc2)c(C#N)c(=O)[nH]1`, for which the growth in the test with NCI-H23 lung is 95.2%; in the test with NCI-H226 lung, 98.7%; with NCI-H322M lung it was 101%; in the test with HOP-62 NSCLC it was 110%; in the test with NCI-H460 lung, 108%; in the test with HOP-92 NSCLC it was 131%. The growth is 108% in the test on 786-0 renal and 126% with COLO 205 colon.

Turning to `CCC(C)C1NC(=O)C(CCNCS(=O)(=O)O)NC(=O)C(NC(=O)C(CCNCS(=O)(=O)O)NC(=O)C(NC(=O)C(CCNCS(=O)(=O)O)NC(=O)CCCCC(C)C)C(C)O)CCNC(=O)C(C(C)O)NC(=O)C(CCNCS(=O)(=O)O)NC(=O)C(CCNCS(=O)(=O)O)NC(=O)C(C(C)CC)NC1=O` (stereo not given), the growth is 66.6% in the test on NCI-H23 lung; 77% in the test with NCI-H226 lung; 70.3% with NCI-H322M lung; 46.8% in the test on HOP-62 NSCLC; 48.8% with NCI-H460 lung; 95.8% with HOP-92 NSCLC. The growth is 93.1% in the test with 786-0 renal and 1.57% (active) with COLO 205 colon.
